FBW7 act = human FBW7 E3 ligase activation, primary screen; AlphaScreen FBW7–phospho-cyclin E peptide binding, activator screen; actives 0.13% (n = 650,000); normalized activity (activation), % at 26.1 µM; Q969H0; in the data active means normalized activity above about 1.9%;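 further: purified mutant Fbw7 with reduced substrate affinity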
Target sequence (Q969H0 whole entry, looked up): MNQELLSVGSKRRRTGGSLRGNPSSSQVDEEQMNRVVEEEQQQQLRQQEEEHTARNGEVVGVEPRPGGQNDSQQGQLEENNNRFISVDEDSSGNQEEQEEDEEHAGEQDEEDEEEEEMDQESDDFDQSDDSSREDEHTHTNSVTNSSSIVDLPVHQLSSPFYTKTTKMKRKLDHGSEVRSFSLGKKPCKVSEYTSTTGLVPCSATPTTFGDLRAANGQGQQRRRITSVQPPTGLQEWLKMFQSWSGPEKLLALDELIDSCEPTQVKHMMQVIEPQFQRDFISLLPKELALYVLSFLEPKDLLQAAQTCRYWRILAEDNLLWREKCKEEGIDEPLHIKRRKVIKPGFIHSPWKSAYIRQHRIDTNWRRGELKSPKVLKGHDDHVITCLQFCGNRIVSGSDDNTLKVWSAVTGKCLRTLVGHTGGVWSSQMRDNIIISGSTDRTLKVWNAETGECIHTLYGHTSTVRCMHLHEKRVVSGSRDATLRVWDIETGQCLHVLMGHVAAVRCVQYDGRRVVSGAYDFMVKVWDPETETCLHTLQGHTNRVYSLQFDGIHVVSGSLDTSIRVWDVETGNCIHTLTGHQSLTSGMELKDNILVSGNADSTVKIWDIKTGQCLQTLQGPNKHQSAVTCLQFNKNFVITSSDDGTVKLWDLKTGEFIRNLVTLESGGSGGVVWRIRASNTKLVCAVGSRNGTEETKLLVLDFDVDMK
TEAD-YAP block = TEAD-YAP interaction inhibition; HEK-TIYL cells, TEAD-Gal4/YAP UAS-luciferase luminescence; inhibition, % at 9.12 µM; actives 1.4% (n = 640,000); in the data active means inhibition above about 32%;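 further: 0% = median of test compound wells and 100% = reference inhibitor wells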
MITF primary = human MITF inhibition, primary screen; AlphaScreen MITF homodimerization, bead proximity signal; inhibition, % at 2.6 µM; actives 0.91% (n = 650,000); in the data active means inhibition above about 50%;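 further: 0% = vehicle wells with protein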
GPR151 ag = human GPR151 activation. Q8TDV0. PathHunter beta-arrestin GPR151 cells, luminescence. activation, % at 11.2 µM. actives 1% (n = 650,000); in the data active means activation above about 4.9%;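 further: 0% = median of compound wells and 100% = cells with positive control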
MITF confirm = confirmation of human MITF inhibitors; actives 16% (n = 4,700); AlphaScreen MITF homodimerization, biotin/His-MITF beads; AID 1259372; inhibition, % at 2.6 µM; shares compounds with MITF primary;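 active means inhibition above a cutoff derived from the DMSO control wells, cut at about 28% in these data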;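 further: 0% = MITF dimer wells with DMSO only; inhibitors lower the bead chemiluminescence by keeping MITF from dimerizing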
AlphaScreen DR = counter-screen: compounds optically interfering with AlphaScreen. AlphaScreen optical interference counterscreen, cell-free. IC50, µM. AID 1259373. shares compounds with MITF primary. actives 6% (n = 480); call rule not given here
AS interf ctr = counter-screen: compounds optically interfering with AlphaScreen | shares compounds with MITF primary | LysRS AlphaScreen counterscreen, signal interference, triplicate | inhibition, % at 2.6 µM | actives 7.6% (n = 4,700) | AID 1259376;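 active means inhibition above a cutoff derived from the DMSO control wells, cut at about 30% in these data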
An asterisk follows results filed as active; / = no result given. The list is not random: actives were taken first. Their share in the collection is about 3.5%.

SMILES | FBW7 act | TEAD-YAP block | MITF primary | GPR151 ag | MITF confirm | AS interf ctr | others
Cc1cc(C2C(C#N)=C(N)N(c3ccccc3Cl)C3=C2C(=O)CC(c2ccccc2)C3)c(C)s1 (stereo not given) | 0 | 3 | 57* | 0 | -7 | 0
Cc1ccc(Cl)cc1N1CCN(C(=S)NCCN2CCOCC2)CC1 | 0 | 1 | 51* | -2 | -1 | 3
COC(=O)c1ccccc1NC(=O)CSc1n[nH]c(-c2cc(OC)cc(OC)c2)n1 | 0 | -5 | 5 | -2 | / | /
COc1cc(Nc2nc(C)cc(NCc3ccccc3)n2)cc(OC)c1OC | 0 | 10 | 1 | 1 | / | /
Fc1ccccc1OCCN1CCOCC1 | 0 | 6 | 45 | 1 | / | /
CCCn1cc(NC(=O)c2cc(-c3ccccc3N)no2)cn1 | 0 | -17 | 73* | 1 | -17 | -1
CSc1ccccc1NC(=O)CN(C)C(C)C(=O)NCc1ccc2c(c1)OCO2 (stereo not given) | 0 | 9 | 88* | 4 | -3 | 13
N#CCCn1cc(CNCc2ccccc2)c(-c2ccccc2)n1 | 0 | 4 | 54* | 2 | 14 | 13
O=C(CN1c2cccc3cccc(c23)S1(=O)=O)NC1CCCc2ccccc21 (stereo not given) | 0 | -8 | -9 | 2 | / | /
CCC(Nc1ncnc2ccccc12)C(=O)O (stereo not given) | 0 | 6 | -1 | 0 | / | /
CCOC(=O)C1CCN(C(=O)C2CCN(Cc3cccc(OC)c3)CC2)CC1 | 0 | 10 | 52* | 1 | 6 | 6
CC1CCc2c(sc(NC(=O)C34CC5CC(CC(C5)C3)C4)c2C(N)=O)C1 (stereo not given) | 0 | 11 | -15 | 0 | / | /
Cc1noc(C)c1CCC(=O)N1CCC(Oc2nc3c(C)cccc3s2)CC1 | 0 | 15 | 1 | 2 | / | /
Cc1ccc(C(=O)Nc2ccc([N+](=O)[O-])cn2)o1 | 0 | -32 | 80* | -4 | 69* | -9 | AlphaScreen DR=>6.5
COCCNCCOCCOc1ccc(C(C)(C)C)cc1C | 0 | -5 | 26 | -2 | / | /
O=C(NCCOc1ccccc1)C1CCN(c2ccc(Nc3ccccc3)nn2)CC1 | 0 | -14 | 0 | 1 | / | /
CC(C)N(C(=O)C[n+]1cccc(/C=N/O)c1)C(C)C | 0 | -5 | 6 | 1 | / | /
Cc1cccc(NC(=O)Nc2cnn(-c3cccc(C(=O)Nc4cc(C)c(C)c(C)c4)c3)c2)c1 | 0 | -4 | -9 | 1 | / | /
C=CCN(c1ccccc1)S(=O)(=O)c1cc(C(=O)Nc2cc(Cl)cc(Cl)c2)ccc1F | 0 | -2 | 22 | 1 | / | /
O=C(Cc1cccc2ccccc12)Nc1nnc(-c2ccc3c(c2)OCCO3)o1 | 0 | 1 | 6 | 0 | / | /
CCOC(=O)c1c(C)n(-c2ccc(C)cc2)c2ccc(OCC(O)CN3CCN(CCO)CC3)cc12 (stereo not given) | 0 | -6 | 86* | -1 | 17 | 6
Cc1ccccc1Oc1ccc(S(=O)(=O)NCCCC(=O)O)cc1 | 0 | -17 | 19 | 0 | / | /
O=C(CSc1ccc(Cl)cc1)Nc1nnc(-c2ccc(F)cc2)o1 | -1 | -1 | 2 | 1 | / | /
Cc1cc2ncn(Cc3noc(-c4ccco4)n3)c2cc1C | 0 | -19 | 55* | 1 | 33* | -5 | AlphaScreen DR=>6.5
CCn1cc(C(=O)N2C[C@H](C(=O)OC)[C@@H](c3ccc(F)cc3)C2)cn1 | 0 | -1 | -8 | 0 | / | /
SMILES | FBW7 act | TEAD-YAP block | MITF primary | GPR151 ag | MITF confirm | AS interf ctr | others
CCCCc1c(C)c(C#N)c2nc3ccccc3n2c1N1CCC(C)CC1 | 0 | -4 | 53* | 0 | 13 | -7
COc1ccc(S(=O)(=O)N2CCN(Cc3ccncc3)CC2)cc1 | 0 | -3 | 69* | -1 | -2 | 0
COc1ccc(CN2CCN(Cc3cccc([N+](=O)[O-])c3)CC2)cc1OCc1ccccc1 | 0 | -1 | 69* | 0 | 6 | -1
O=C(Oc1cc(-c2ccccc2Cl)c2oc(=O)sc2c1)c1ccc(Cl)cc1 | 0 | 10 | -2 | 1 | / | /
CN1CCCN(c2cc(-c3ccc(OC4CCCCO4)cc3)ncn2)CC1 (stereo not given) | 0 | 4 | 21 | 0 | / | /
CCOC(=O)c1ccc(NC(=O)CCOc2ccccc2)cc1 | 0 | 1 | 75* | 1 | 7 | 8
COc1ccc(S(=O)(=O)N2CCN(Cc3cccc(Br)c3)CC2)cc1 | 0 | -21 | 52* | 0 | 7 | 14
c1cnc2c(c1)ccc1cccnc12 | 0 | 35* | 111* | -2 | 115* | 101*
Nc1cccc(N2C(=O)c3cc(S(=O)O)cc4c(N)c(S(=O)O)cc(c34)C2=O)c1 | 0 | 4 | 58* | 1 | 79* | 8 | AlphaScreen DR=>6.5
COC(=O)c1ccc(NC(=O)CN2C(=O)C(=O)c3ccccc32)cc1 | 0 | 15 | 5 | 1 | / | /
COc1ccc(CCNC(=O)CCn2c(SCC(=O)Nc3cccc(C(F)(F)F)c3)nc3ccccc3c2=O)cc1OC | 0 | 4 | 56* | 1 | -9 | -2
Cc1n[nH]c(=S)n1/N=C/c1ccccc1F | 0 | -11 | 70* | 2 | -8 | -2
CCN1CCN(CCOCCOc2ccccc2Br)CC1 | 0 | 4 | 56* | 1 | 13 | 15
Cc1cnc(C(=O)N2CCCC(c3nc(C)ncc3-c3ccncc3)C2)cn1 (stereo not given) | 0 | -18 | 14 | -1 | / | /
CN(CC(O)c1ccccc1)C(=O)CCc1nnc(Cc2cccc(C(F)(F)F)c2)o1 (stereo not given) | 0 | -23 | -1 | -1 | / | /
Cc1ccc(Br)c(NS(=O)(=O)c2cccc(C(=O)O)c2)c1 | 1 | 3 | 9 | 0 | / | /
COc1ccc(C2OC(=O)CC2C(=O)NCc2ccc(F)cc2)cc1OC (stereo not given) | 0 | 11 | 7 | 2 | / | /
O=C(O)C1CSC(c2cccc(OCc3ccc(F)cc3)c2)N1 (stereo not given) | 0 | -17 | 2 | -3 | / | /
O=C(C(c1ccccc1)c1ccccc1)N1CCN(Cc2ccncc2)CC1 | 0 | 4 | 62* | -1 | -8 | -10
C[C@H]1NC(=O)[C@@H]2C[C@H](NC(=O)Nc3ccc(C(F)(F)F)cc3)CN2C1=O | 0 | 1 | 6 | 0 | / | /
Cc1nc2ccccn2c1-c1ccnn1S(=O)(=O)c1ccc(F)cc1 | 0 | -3 | 73* | -1 | -2 | 2
Cc1ccc(C(=O)Nc2sc3c(c2C(=O)Nc2ccccc2)CCCC3)cc1 | 0 | 2 | 17 | 0 | / | /
CN(C)CCOC(=O)CCc1ccccc1 | 0 | 0 | -6 | 0 | / | /
CCN(CC(=O)Nc1cccc(OC)c1)Cc1cc(=O)oc2cc(NC(C)=O)ccc12 | 0 | 8 | 54* | -1 | 24 | -6
COc1ccc(-c2nc(Nc3ccc(Oc4ccccc4)cc3)c3[nH]cnc3n2)cn1 | 0 | 1 | -4 | -1 | / | /
Cc1cc(Cl)c(OCCOCCN2CCOCC2)c(Br)c1 | 0 | -10 | 72* | 0 | -11 | -7
CC1CCC(N2CCN(Cc3cccnc3)CC2)CC1 (stereo not given) | 0 | 7 | 84* | 0 | -5 | 15
CCN(CC(=O)Nc1cccc(OC)c1)CC(=O)Nc1ccc(C)cc1Cl | 0 | 8 | 62* | 2 | 4 | 18
